TGFb inhibitor: inhibitors of TGF-b signaling. HepG2 CAGA-GFP TGF-b/SMAD3 reporter, GFP fluorescence, 18 h; TGF-beta stimulated, 500 pg/mL final. Potency, µM (titrated, usually from 46.1 µM), usual class: inhibitors. hit rate 1.2% among 410,000; also: nearly all actives have a fitted effect of over 65% in size
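Inhibition was scored as loss of TGF-beta-induced (500 pg/mL final, 18 hours, 37 degrees C) GFP in HEPG2 cells carrying a CAGA-GFP reporter, in DMEM with 1% FBS. Well GFP was summed per cell; Activity was normalised to unstimulated and stimulated DMSO wells, then concentration-response fitting.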
HT1080-NT tox: kills 2HG-producing HT-1080-NT fibrosarcoma cells; HT-1080-NT fibrosarcoma viability, CellTiter-Glo ATP luminescence, 48 h; hit rate 1.6% among 360,000; AID 686970; Potency, µM (series often up to 46.1 µM), most hits filed as cytotoxic;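 also: NT is the 2HG producing partner of a matched IDH1 knockdown line; nearly all actives have a fitted effect of over 55% in size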
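A 48-hour cytotoxicity screen used HT-1080-NT cells plated 2 hours before compound delivery. ATP-based CellTiter-Glo luminescence measured viability, normalized to DMSO and no-cell controls.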
IL1B secr inh: inhibitors of inflammasome signaling (IL-1 beta secretion); activity change, % at 57.5 µM; hit rate 4.7% among 360,000; THP-1 LPS/ATP IL-1B secretion, AlphaLISA, 16 h; active compounds read low; in the data active = activity change below about -50%; inconclusive = mostly about -30% to -49%
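Secreted IL-1B measured by AlphaLISA bead assay after 16 h compound exposure of THP-1 cells; compounds (final up to 57.5 uM) added 1 h before LPS (250 ng/mL) and ATP (1.25 mM) stimulation; lower signal means less secretion.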
Giardia kill: kills Giardia lamblia; hit rate 0.15% among 340,000; Giardia lamblia trophozoite viability; activity change, % at 7.66 µM, hits read low; AID 540267; in the data active = activity change below about -80%; inconclusive = between about -30% and that limit;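 also: parasites exposed to compound for two days anaerobically before the ATP read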
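Giardia lamblia trophozoites (100 cells/well) were incubated with compounds for 48 h at 37 deg C under anaerobic conditions. Viability was read as ATP content by one-step luminescence after 15-30 min at room temperature.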
HT1080 IDH1KD tx: toxicity to HT-1080 IDH1 knockdown cells (counter line) | HT-1080 IDH1 knockdown viability, ATP luminescence, 48 h | Potency, µM (titrated, usually from 46.1 µM), usual class: cytotoxic | hit rate 2% among 360,000 | AID 686971
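IDH1KD HT-1080 cells, 750/well, RPMI + 5% FBS; compound pinned after 2 h settling; 48 h, 37 °C; CellTiter-Glo luminescence; % activity normalised to DMSO and no-cell wells; curves fitted, classed by r2 and efficacy.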
HepG2 viability: HepG2 cytotoxicity, counter-screen for TGF-b inhibitors; HepG2 CAGA-GFP viability, ATP luminescence, 18 h; Potency, µM (highest dose often 46.1 µM), hits mostly cytotoxic; hit rate 0.76% among 410,000; AID 588856
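HepG2 CAGA-GFP cells (1000/well, DMEM with 1% FBS) received compound, then TGF-beta at 500 pg/mL final, and were incubated 18 hours at 37 degrees C. Viability was read by CellTiter-Glo luminescence. Media-only wells were set as complete cell-killing and DMSO as no toxicity.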
Numbers stand for hits; [ ] = dose if it differs, or a comment. Only some compounds are listed: those with a hit (about 6.5% of all), similar ones and a draw of the others. Unless noted, calls follow the shape of the dose curve; as a rule, active = well fitted curve in the direction sought with a large enough effect; inconclusive = small, poorly fitted or top-dose-only effect, or another doubt; inactive = no such curve, though single readings can be large; an effect the other way counts as inactive or inconclusive.

For Cc1cc(S(=O)(=O)Nc2cccc([N+](=O)[O-])c2)c(C)s1 the results were TGFb inhibitor inactive, HT1080-NT tox inactive, IL1B secr inh inactive, Giardia kill inactive, HT1080 IDH1KD tx inactive and HepG2 viability inactive.
`CCc1nc2ccccc2c(C(=O)OCC(=O)Nc2cccc(S(=O)(=O)N3CCOCC3)c2)c1C` gave TGFb inhibitor inconclusive, HT1080-NT tox inconclusive, IL1B secr inh -78, Giardia kill inactive, HT1080 IDH1KD tx inconclusive and HepG2 viability inactive.
COc1ccc(C(C(=O)NC(C)(C)C)n2c(-c3ccc(C(F)(F)F)cc3)nc3ccccc32)cc1 (stereo not given) was read as HT1080-NT tox inactive, IL1B secr inh inactive and HT1080 IDH1KD tx inactive.
For COc1cccc(NC(=O)C2CCN(S(=O)(=O)c3ccccc3)CC2)c1 the results were TGFb inhibitor inactive, HT1080-NT tox inactive, IL1B secr inh inactive, Giardia kill inactive, HT1080 IDH1KD tx inactive and HepG2 viability inactive.
CC(=O)OCC1OC(Sc2cccc3cccnc23)C(OC(C)=O)C(OC(C)=O)C1OC(C)=O (stereo not given) was read as TGFb inhibitor inactive, HT1080-NT tox inconclusive, IL1B secr inh -97, Giardia kill inactive, HT1080 IDH1KD tx inactive and HepG2 viability inactive.
For O=C(NC1CCCC1)c1cc2nc(-c3ccccc3)cc(-c3ccccc3)n2n1 the results were TGFb inhibitor inactive, HT1080-NT tox inactive, IL1B secr inh inactive, Giardia kill inactive, HT1080 IDH1KD tx inactive and HepG2 viability inactive.
Screening Cc1oc2c(c(=O)c1C)C(=O)CC(c1ccccc1)C2 (stereo not given) returned TGFb inhibitor inactive, HT1080-NT tox inactive, IL1B secr inh inactive, Giardia kill inactive, HT1080 IDH1KD tx inactive and HepG2 viability inactive.
`COc1ccc(N2CCN(C(=O)c3cc(=O)c4cc(C)cc(C)c4o3)CC2)cc1` gave TGFb inhibitor inactive, HT1080-NT tox inactive, IL1B secr inh -77.2, Giardia kill inactive, HT1080 IDH1KD tx inactive and HepG2 viability inactive.
`Cc1ccc(C2=NOC(=O)/C2=C\c2ccccc2)cc1` gave TGFb inhibitor inconclusive, HT1080-NT tox inactive, IL1B secr inh inactive, Giardia kill inactive, HT1080 IDH1KD tx inactive and HepG2 viability inactive.
Screening Cc1ccc2nccnc2c1 returned TGFb inhibitor 8.9µM and HepG2 viability 5.6µM.
`CCN(CC)C1CCN(c2nc3nonc3nc2NCCOC)C1` (stereo not given) gave TGFb inhibitor inactive, HT1080-NT tox inactive, IL1B secr inh inactive, Giardia kill inactive, HT1080 IDH1KD tx inactive and HepG2 viability inactive.
For Nc1cccc(S(=O)(=O)NC2=NCCC2)c1 the results were TGFb inhibitor inactive, HT1080-NT tox inactive, IL1B secr inh inactive, Giardia kill inactive, HT1080 IDH1KD tx inactive and HepG2 viability inactive.
Screening CCCCNC(=O)c1ccccc1NC(=O)c1ccc2c(c1)OCO2 returned TGFb inhibitor inactive, HT1080-NT tox inactive, IL1B secr inh inactive, Giardia kill inactive, HT1080 IDH1KD tx inactive and HepG2 viability inactive.
Screening CC1(C)CC(=O)C(C(C2=C(O)CC(C)(C)CC2=O)c2ccc(Br)s2)C(=O)C1 (stereo not given) returned TGFb inhibitor 10µM, HT1080-NT tox inactive, IL1B secr inh -96, Giardia kill inactive, HT1080 IDH1KD tx inconclusive and HepG2 viability inactive.
Screening c1ccc(-c2nc(NC3CCCC3)c3ccccc3n2)cc1 returned TGFb inhibitor inconclusive, HT1080-NT tox inactive, IL1B secr inh -63, Giardia kill inactive, HT1080 IDH1KD tx inactive and HepG2 viability inactive.
Screening CC(C)=CCC[C@H](C)CC1Cc2[nH]c(=S)[nH]c(=O)c2C(c2ccc(Cl)cc2)O1 (stereo not given in full) returned HT1080-NT tox inconclusive, IL1B secr inh inactive and HT1080 IDH1KD tx 16µM.
`O=S(=O)(NC(=NCCc1ccc(Cl)cc1)c1ccccc1Cl)c1cccs1` gave TGFb inhibitor inactive, HT1080-NT tox inactive, IL1B secr inh -68, Giardia kill inactive, HT1080 IDH1KD tx inactive and HepG2 viability inactive.
Screening O=C(Nc1ccc(S(=O)(=O)Nc2nccs2)cc1)c1cccc(N2C(=O)c3ccccc3C2=O)c1 returned TGFb inhibitor inactive, HT1080-NT tox inactive, IL1B secr inh inactive, Giardia kill inconclusive, HT1080 IDH1KD tx inactive and HepG2 viability inactive.
Screening COc1cc2c(c(OC)c1OC)-c1ccc(SC)c(=O)cc1C(NC(=O)c1ccccc1)CC2 (stereo not given) returned TGFb inhibitor inconclusive, HT1080-NT tox inconclusive, IL1B secr inh inconclusive, Giardia kill inactive, HT1080 IDH1KD tx inconclusive and HepG2 viability inactive.
COC(=O)C1=CN(c2ccc3c(c2)OCO3)C(N)=C(C#N)C1c1ccc(-c2ccccc2)cc1 (stereo not given) was read as HT1080-NT tox 5.2µM, IL1B secr inh inactive and HT1080 IDH1KD tx 3.3µM.
Screening COc1ccc(S(=O)(=O)N2CCCCC2)cc1NC(=O)C1CC1 returned TGFb inhibitor inactive, HT1080-NT tox inactive[9.24 µM], IL1B secr inh inactive, Giardia kill inactive, HT1080 IDH1KD tx inactive and HepG2 viability inactive.
Screening COc1cc(/C=N\NC(=O)c2cccc(Cl)c2)ccc1Oc1ccc([N+](=O)[O-])cn1 returned TGFb inhibitor inactive, HT1080-NT tox inconclusive, Giardia kill inactive, HT1080 IDH1KD tx inconclusive and HepG2 viability inactive.
`Fc1cccc(C[n+]2csc3ccccc32)c1` gave TGFb inhibitor inactive, HT1080-NT tox inactive, IL1B secr inh -117.9, Giardia kill inactive, HT1080 IDH1KD tx inactive and HepG2 viability inactive.
CCn1c(CCn2ccnc2C)n[nH]c1=S was read as TGFb inhibitor inactive, HT1080-NT tox inactive, IL1B secr inh inactive, Giardia kill inactive, HT1080 IDH1KD tx inactive and HepG2 viability inactive.
For C=CCNCCOc1c(C)cc(C)cc1Cl the results were TGFb inhibitor inactive, HT1080-NT tox inactive, IL1B secr inh inactive, Giardia kill inactive, HT1080 IDH1KD tx inactive and HepG2 viability inactive.
For CN(CCc1ccccc1)C(=O)c1ccc(NC(=O)Cc2ccc(NC(=O)C3CCN(C(=O)C4CCCC4)CC3)cc2)cc1 the results were TGFb inhibitor inactive, HT1080-NT tox inactive, IL1B secr inh inconclusive, Giardia kill inactive, HT1080 IDH1KD tx inconclusive and HepG2 viability inactive.
Cc1cccc(-n2nc([N+](=O)[O-])c(=NC3CCN(Cc4ccccc4)CC3)n2O)c1 was read as TGFb inhibitor inconclusive, HT1080-NT tox inactive, IL1B secr inh inactive, Giardia kill -84, HT1080 IDH1KD tx inactive and HepG2 viability 16µM.
Screening Oc1cccc(Nc2ncnc3c2oc2ccccc23)c1 returned TGFb inhibitor inactive, HT1080-NT tox inactive, IL1B secr inh inconclusive, Giardia kill inconclusive, HT1080 IDH1KD tx inconclusive and HepG2 viability inactive.
